# Screening data deposited in PubChem by National Center for Advancing Translational Sciences (NCATS).
# D3 ag = D3 dopamine receptor (human) agonism | max activation, % | 410,000 tested, 0.58% active | D3R DiscoveRx beta-arrestin cells, luminescence, 90 min | P35462; in the data active means max activation above about 30%; further: 0% is about no effect
#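 Agonist-mode cell screen: cells plated at 1500/well and incubated overnight at 37 °C, then exposed to library compounds for 90 min at 37 °C. Detection reagent was added for 30–60 min at room temperature, and luminescence was read.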
# Rango release inh = prevents RanGTP from dissociating the Rango-importin beta complex | O95149+P62826 | Biochemical FRET Rango-importin beta, RanGTP-induced dissociation | Potency, µM (highest dose often 46.1 µM), without a hit: at the top dose activity change, negative = inhibition | 340,000 tested, 0.071% active; further: potency means the concentration at half of the fitted maximal effect; % of control where 0% means no effect; nearly all actives have a fitted effect of over 45% in size
#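 Compounds preincubate 5 min with complex of recombinant Rango and importin beta in PBS with 1 mM DTT. Ran (0.6 uM) loaded with 2 mM GTP plus 0.2 uM RCC1 starts dissociation; FRET is recorded 45 min later.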
# MmCpn inh = inhibitors of Methanococcus maripaludis chaperonin TRiC (MmCpn); purified Mm-Cpn ATPase, ADP Transcreener TR-FRET; Potency, µM (series often up to 76.9 µM), for inactives: at the highest dose activity, negative = inhibition, most hits filed as inhibitors; 330,000 tested, 0.031% active; AID 504842; active means well fitted inhibition curve with a large enough effect; inconclusive means small, poorly fitted or top-dose-only effect; further: potency means the concentration at half of the fitted maximal effect; on the % scale 0 is the no-effect control and ±100 the full control effect; nearly all actives have a fitted effect of over 80% in size
#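 Reaction buffer contained 30 mM Tris pH 7.4, 100 mM KCl, 5 mM MgCl2 and 1 mM DTT. Mm-CPN (25 nM final) hydrolysed 10 uM ATP over 30 min at 37°C; ADP was read by HTRF.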
# Rango complex inh = Rango-importin beta binding inhibition. Rango CFP/YFP FRET sensor + importin beta, 45 min. AID 540263. 340,000 tested, 0.031% active. Potency, µM (titrated, usually from 92.2 µM), for the others: at the top dose inhibition of complex formation. Q14974;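 further: potency means the concentration at half of the fitted maximal effect; 0% = DMSO wells and 100% = buffer wells lacking importin beta; nearly all actives have a fitted effect of over 15% in size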
# Target sequence (Q14974 whole entry, looked up): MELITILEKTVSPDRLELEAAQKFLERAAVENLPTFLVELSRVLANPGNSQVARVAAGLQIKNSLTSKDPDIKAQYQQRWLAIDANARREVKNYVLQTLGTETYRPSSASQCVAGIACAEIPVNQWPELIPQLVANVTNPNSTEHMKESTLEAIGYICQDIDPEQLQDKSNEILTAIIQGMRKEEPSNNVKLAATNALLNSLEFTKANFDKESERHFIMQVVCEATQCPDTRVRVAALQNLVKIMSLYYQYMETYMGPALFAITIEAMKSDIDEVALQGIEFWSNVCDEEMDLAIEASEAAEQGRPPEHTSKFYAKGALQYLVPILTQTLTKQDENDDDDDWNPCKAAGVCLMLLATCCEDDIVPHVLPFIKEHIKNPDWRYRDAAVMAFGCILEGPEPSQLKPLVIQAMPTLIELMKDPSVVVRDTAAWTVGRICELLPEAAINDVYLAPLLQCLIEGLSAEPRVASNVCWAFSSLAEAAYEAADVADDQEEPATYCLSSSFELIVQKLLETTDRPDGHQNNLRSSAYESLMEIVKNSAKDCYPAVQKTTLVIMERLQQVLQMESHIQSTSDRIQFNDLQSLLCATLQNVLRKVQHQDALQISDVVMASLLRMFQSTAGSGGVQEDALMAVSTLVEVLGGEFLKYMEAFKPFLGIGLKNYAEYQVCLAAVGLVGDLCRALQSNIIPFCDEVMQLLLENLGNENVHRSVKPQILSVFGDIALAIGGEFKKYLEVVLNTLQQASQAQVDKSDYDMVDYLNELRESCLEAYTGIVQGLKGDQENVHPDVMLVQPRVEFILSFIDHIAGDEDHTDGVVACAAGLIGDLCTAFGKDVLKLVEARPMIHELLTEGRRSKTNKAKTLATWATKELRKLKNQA
#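 Inhibition scored from the CFP 486 nm/YFP 530 nm FRET ratio 45 min after adding 0.125 microM importin beta to 50 nM Rango biosensor preincubated 5 min with compound (room temperature, PBS with DTT, Tween-20, BSA). No-importin wells as positive control.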
# DRD3 antagonist = blocks the human D3 dopamine receptor; D3R cells, DiscoveRx beta-arrestin luminescence, antagonist mode; hits give low values; max response, negative = inhibition, %; 360,000 tested, 2.5% active; in the data active means max response below about -50%; inconclusive means no clear call, values can overlap the other calls; further: on the % scale 0 is the no-effect control and ±100 the full control effect
#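 Cells plated overnight at 1500 cells/well, then exposed to library compounds with dopamine controls for 90 minutes at 37 degrees C. DiscoveRx reagent added for 30–60 minutes at room temperature; luminescence read, quantitative HTS format.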
# TSG101-PTAP inh = blocks PTAP/TSG101 interaction to inhibit HIV-1 budding. Q99816. Fluorescence polarization, FITC-PTAP peptide / Tsg101 binding. Potency, µM (highest dose often 115 µM), inactives show at the highest dose activity change, negative = inhibition, hits mostly inhibitors. 340,000 tested, under 10 active. AID 493005; active means well fitted inhibition curve with a large enough effect in the main read-out, with a control signal flat, not every such curve was filed as active; inconclusive means small, poorly fitted or top-dose-only effect, or effect the other way, or a change in a side signal; inactive means no such curve, though single readings can be large or run the other way; further: potency means the concentration at half of the fitted maximal effect; % of control where 0% means no effect
#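 Compounds were pin-transferred onto Tsg101 binding domain (10 uM final) in HEPES pH 7.5 buffer, then FITC-PTAP peptide was added at 50 nM final. After 20 min at RT, polarization reported peptide displacement across a qHTS concentration series.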
# * = called active by the depositor; ? = inconclusive; . = no result given. Most compounds without a hit are left out; they make up all but 2.9% or so of the library. Unless noted, the call rests on the fitted dose curve.
SMILES,D3 ag,Rango release inh,MmCpn inh,Rango complex inh,DRD3 antagonist,TSG101-PTAP inh
Cc1ccc(Sc2ccc(CN3CCCC3)cc2[N+](=O)[O-])cc1,-20,26%,1%,5%,-79*,2%
Cc1ccc(C(=O)Nc2sc(C(=O)N(C)C)c(C)c2C#N)cc1,-6,-7%,-5%,0%,0,1%
CCn1cc([N+](=O)[O-])c(C(=O)N2CCCC2)n1,32*,-7%,1%,1%,11,-6%
O=C(NC(c1ccccc1)c1ccc2ccccc2n1)C1CCN(Cc2ccc(Cl)c(Cl)c2)CC1 (stereo not given),-29,.,.,.,-124*,.
COc1ccc(Nc2sc(C(=O)c3ccc(Cl)cc3)c(N)c2C(=O)Nc2ccccc2OC)cc1,-2,-21%,0%,-4%,-60*,0%
Cc1ccc(O)c(-c2ccnc3cc(-c4ccc(Cl)cc4)nn23)c1,24,.,.,.,.,.
O=S(=O)(c1cccc2ccccc12)N1CCCCC1,4,14%,-2%,-2%,16,-2%
O=C(NCCN1CCCCC1)c1cc(OCC(F)(F)F)ccc1OCC(F)(F)F,1,20%,-2%,-1%,-53*,-1%
Cc1ccc(-n2c(Cc3cccn3C)nnc2SCC(=O)N2CCN(c3ccccc3)CC2)cc1,-7,-7%,-1%,-5%,-79*,.
COc1ccc(Oc2ccc(/C=N/NC(=O)c3cccnc3)cc2[N+](=O)[O-])cc1,-4,5%,2%,-1%,-21,1%
CC1=NC(=O)C(N=Nc2ccccc2)N1c1ccccc1 (stereo not given),-3,6%,1%,1%,-58*,-2%
CC(C)NC(=O)C1CCC(Cn2c(=O)c3sccc3n(CC(=O)NCc3ccccc3)c2=O)CC1 (stereo not given),5,.,.,.,.,.
COc1cccc(OC)c1OCCN1CCC(C(=O)NC(c2ccc3c(c2)OCO3)c2ccccn2)CC1 (stereo not given),-29,.,.,.,-78*,.
Cc1ccc(C(C)C)cc1OCCOCCN1CCCC1,-1,0%,0%,0%,-66*,-3%
Cc1cccc(C2=NN(c3ccccc3)[C@@H](C(=O)N3CCOC3=O)[C@@H]2c2ccc(F)cc2)c1,-8,?,32µM*,?,-3,1%
O=C(CCCN1CCC(O)(c2ccc(Br)cc2)CC1)c1ccc(F)cc1,-83,-13%,0%,-1%,-122*,1%
O=C(CCCN1CCC(O)(c2cccc(C(F)(F)F)c2)CC1)c1ccc(F)cc1,0,0%,1%,3%,-61*,-5%
CCCOC(=O)c1ccc(NC(=O)CSC2=Nc3ccccc3C3CC=NN23)cc1 (stereo not given),1,16%,2%,-2%,-30,1%
Cc1cc(N2C(=O)C(O)=C(C(=O)c3ccco3)C2c2cccc(O)c2)no1 (stereo not given),5,?,-2%,-3%,-1,-6%
Cn1cnc2c(F)c(Nc3ccc(Br)cc3Cl)c(C(=O)NOCCO)cc21,3,.,.,.,.,.
O=c1c(S(=O)(=O)c2ccccc2)cn(Cc2ccc(F)cc2)c2cc(N3CCOCC3)c(F)cc12,2,.,.,.,.,.
CCn1nc(C)c2c(-c3ccccc3)cc(=O)n(C(C)C(=O)NCCC(C)C)c21 (stereo not given),-13,.,.,.,.,.
Cc1cn2c(=O)cc(COc3ccc(NC(=O)c4ccccc4C)cc3)nc2s1,-5,.,.,.,.,.
COc1ccc(CN2CCC(C(=O)c3cccc(Cl)c3)CC2)cc1,-17,16%,-2%,4%,-27,-3%
O=C(NCCN1CCC(n2c(=O)[nH]c3ccccc32)CC1)c1cccs1,-17,.,.,.,-103*,.
CCC(C)NC(=O)Cn1c(=O)n(Cc2ccc(C(=O)NCc3ccc(C)cc3)cc2)c(=O)c2ccccc21 (stereo not given),5,.,.,.,.,.
CCOCCCn1c(C)nc2c(c1=O)c1nc3ccccc3nc1n2-c1ccc2c(c1)OCCO2,3,-17%,-7%,4%,-13,-2%
O=C(c1ccc2c(c1)N(Cc1ccc(Cl)cc1)C(=O)c1ccccc1S2=O)N1CCN(c2ccccc2F)CC1 (stereo not given),2,.,.,.,.,.
O=S(=O)(c1ccc(Br)s1)N1CCN(c2ccccn2)CC1,-4,1%,-1%,3%,?,-1%
